# An excerpt weighted towards active compounds, which were near 4% of everything screened.
# TROY signal inh – inhibitors of TROY-dependent NF-kB signaling | Q293 LMP1-TROYcd NF-kB luciferase reporter, 4 h | inhibition, % at 10 µM | 0.98% of 360,000 active | AID 1347056;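 active = compounds whose plate-normalised and pattern-corrected inhibition of the luciferase reporter signal at the single screening dose is 50% or more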
# CF NFkB inh – blocks PAF-induced NF-kB reporter in cystic fibrosis cells; 0.86% of 360,000 active; inhibition, % at 5 µM; KKLEB NF-kB-GFP reporter, GFP fluorescence overnight; AID 588850;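 active = at least 50% inhibition at 5 µM, scaled per plate between neutral and stimulator controls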;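 also: PAF is a Pseudomonas aeruginosa culture filtrate used as stimulus; plate controls were PAF-stimulated DMSO wells for no effect and unstimulated DMSO wells for full effect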
# Peg3 prom inh – Peg3 promoter activity inhibition. HeLa PEG-Prom luciferase reporter, luminescence, overnight. inhibition, % at 20 µM. 1.7% of 360,000 active. AID 588405;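 active = inhibition of at least 50% at 20 µM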
# HIF-2a block – HIF-2a inhibition; inhibition, % at 18.8 µM; 786-0 RCC cells HIF-2a reporter, luciferase luminescence, overnight; 0.72% of 360,000 active;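 active = inhibition of the luminescence signal of 40% or more relative to plate controls, in a single-dose primary screen at 18.75 µM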
# KKLEB cytotox – counter-screen for CF NF-kB inhibitors: cytotoxicity; 0.36% of 360,000 active; AID 602141; KKLEB CF airway cells viability, ATPlite luminescence, overnight; hits give low values; cells stimulated with P. aeruginosa culture filtrate; activity change (cytotoxicity), % at 5 µM;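 active = corrected activity change at or below -50% at 5 µM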
# TWEAK-Fn14 inh – blocks TWEAK-Fn14 interaction in a reporter cell assay; inhibition, % at 10 µM; 2% of 360,000 active; TWEAK-stimulated Fn14 reporter cells, luciferase luminescence, 8 h; in the data active = inhibition above about 50%
# Mdm2 MdmX conf – Mdm2/MdmX (human) interaction inhibition, confirmed | AID 504601 | inhibition, % at 8 µM | 99% of 740 active | SaOS-2 split-luciferase Mdm2/MdmX complementation, luminescence | shares compounds with HIF-2a block;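 active = mean inhibition of the luminescence signal across two replicates at or above 26 percent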
# Target sequence (O15151 whole entry, looked up): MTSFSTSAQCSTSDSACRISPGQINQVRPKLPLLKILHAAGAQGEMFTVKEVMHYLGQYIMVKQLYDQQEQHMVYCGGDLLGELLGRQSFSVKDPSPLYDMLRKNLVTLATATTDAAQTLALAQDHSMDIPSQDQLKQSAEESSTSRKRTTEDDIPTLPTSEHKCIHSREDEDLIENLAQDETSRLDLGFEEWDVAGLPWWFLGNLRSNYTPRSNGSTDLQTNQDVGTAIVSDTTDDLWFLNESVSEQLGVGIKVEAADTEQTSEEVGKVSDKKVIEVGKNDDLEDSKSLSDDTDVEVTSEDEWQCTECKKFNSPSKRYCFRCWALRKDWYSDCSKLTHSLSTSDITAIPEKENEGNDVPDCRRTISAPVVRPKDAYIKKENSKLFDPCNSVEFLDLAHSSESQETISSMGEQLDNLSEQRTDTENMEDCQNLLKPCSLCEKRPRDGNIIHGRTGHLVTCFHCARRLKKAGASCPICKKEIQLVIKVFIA
# Target sequence (Q00987 whole entry, looked up): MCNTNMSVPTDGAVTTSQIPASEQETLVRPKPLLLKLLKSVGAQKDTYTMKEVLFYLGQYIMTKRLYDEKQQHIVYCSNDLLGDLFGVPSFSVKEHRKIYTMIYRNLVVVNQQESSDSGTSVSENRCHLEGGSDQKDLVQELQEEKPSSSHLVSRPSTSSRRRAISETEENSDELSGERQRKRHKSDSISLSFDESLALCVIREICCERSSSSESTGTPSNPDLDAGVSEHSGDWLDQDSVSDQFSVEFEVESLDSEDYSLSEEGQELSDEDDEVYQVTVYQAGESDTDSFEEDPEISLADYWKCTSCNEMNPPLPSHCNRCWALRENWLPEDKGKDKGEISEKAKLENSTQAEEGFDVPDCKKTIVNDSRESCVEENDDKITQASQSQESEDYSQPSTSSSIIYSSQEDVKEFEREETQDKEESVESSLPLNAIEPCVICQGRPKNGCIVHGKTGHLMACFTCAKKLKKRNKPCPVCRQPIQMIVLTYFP
# HIF-2a conf – HIF-2a inhibition, single concentration confirmation; shares compounds with HIF-2a block; 786-0 RCC cells, HIF-2a luciferase reporter luminescence, overnight; inhibition, % at 18.8 µM; 56% of 1,800 active; AID 651580;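 active = mean inhibition across four replicates of at least 40 percent at the single tested concentration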
# HIF-1a cs – inhibits HIF-1a reporter, a counter-screen for HIF-2a inhibitors. shares compounds with HIF-2a block. MiaPaCa-2 HIF-1a luciferase reporter, desferoxamine, overnight. inhibition, % at 18.8 µM. 72% of 1,800 active;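 active = mean inhibition of the reporter signal across four replicates at the single tested dose of 50% or more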
# An asterisk follows results filed as active; / = no result given.
SMILES,TROY signal inh,CF NFkB inh,Peg3 prom inh,HIF-2a block,KKLEB cytotox,TWEAK-Fn14 inh,HIF-2a conf,HIF-1a cs,others
O=C1C=CC(O)(c2cc(=O)c3c(O)cc(O)cc3o2)C=C1,27.3,75.4*,84.3*,94.1*,-52.3*,92.2*,91.6*,103.1*,
CCOC(=O)c1sc(NC(=O)c2cc(-c3ccccc3)nc3ccccc23)c(C#N)c1C,63.4*,37.7,29.1,2.8,-28.3,61.9*,/,/,Mdm2 MdmX conf=98.0*
CC(=O)Nc1ccc(S(=O)(=O)NCC(=O)Nc2ccc3c(c2)OCO3)cc1,-5.6,0.4,-4.7,6.7,10.0,-7.5,/,/,
Cc1cc(SCc2cc(=O)n3ccsc3n2)nc2ccccc12,-6.0,-26.6,19.8,12.3,4.6,-30.6,/,/,
CCCCCc1ccc(OCCCC[n+]2ccccc2)c(CCCCC)c1,36.6,48.8,94.8*,86.3*,-28.0,50.1*,30.0,102.8*,
CCCCCCCCCCn1ccc(=N)cc1,48.2,39.5,46.2,37.0,-46.6,33.3,/,/,Mdm2 MdmX conf=98.0*
Cc1ccc(C(C)C)c(OCc2ccc(-c3nnco3)cc2)c1,-3.3,15.0,-48.3,69.1*,2.3,6.7,70.9*,-44.8,
CC(=O)Nc1ccc(NC(=O)c2ccc(-c3ccnn3C)c3ccoc23)cc1,-0.7,4.8,-80.0,61.0*,-2.7,1.2,85.5*,34.1,
COc1ccc(N2C(=O)Cc3ccccc3C2=O)cc1,-14.1,10.2,6.1,25.2,-6.2,-7.8,/,/,
Cc1ccccc1N1C(=O)c2cccc([N+](=O)[O-])c2C1=O,18.4,-1.9,6.9,13.5,-0.1,-18.3,/,/,
O=C(COC(=O)CCNS(=O)(=O)c1ccccc1)NC(=O)c1ccccc1,6.3,-0.5,-6.8,9.3,-6.1,-13.9,/,/,
COc1ccc(Br)cc1CSC(=N)N,22.1,4.2,-2.3,9.1,10.3,3.6,/,/,
O=[N+]([O-])c1c(Nc2cccc(O)c2)cc(Cl)c2nonc12,88.2*,91.3*,102.8*,89.7*,-91.6*,64.3*,95.3*,105.1*,Mdm2 MdmX conf=103.7*
Cc1ccc(C)c(-n2nnnc2Sc2nnnn2-c2ccccc2)c1,53.1*,92.0*,95.8*,29.2,-68.3*,101.1*,/,/,Mdm2 MdmX conf=103.2*
O=C(O)c1cccc(-n2c(O)c(C=C3N=c4ccccc4=N3)sc2=S)c1,-27.5,-0.3,12.9,15.7,-4.7,-10.4,/,/,
N#CC1=C(N)Oc2n[nH]c(-c3cccs3)c2C1C1CCCCC1 (centres undefined),8.3,18.4,20.5,40.3*,-4.4,-7.0,22.4,4.2,
COc1cc(OC)cc(C(=O)NCC2CCCN(C(=O)c3csc(C(C)C)n3)C2)c1 (centres undefined),8.8,34.9,13.4,-0.3,-16.0,0.2,/,/,
Cc1c(Nc2cc(Cl)c3nonc3c2[N+](=O)[O-])c(=O)n(-c2ccccc2)n1C,83.6*,94.0*,104.7*,98.1*,-55.6*,50.3*,98.5*,104.6*,Mdm2 MdmX conf=103.2*
CC(C)NC(=O)C1(C)CCCCN1Cc1ccc(OCc2ccccc2)cc1 (centres undefined),0.1,-2.8,-42.0,-41.2,-2.1,15.2,/,/,
COC1(OC)C(/C=C/c2ccc(C)cc2)C(C#N)(C#N)C1(OC)OC (centres undefined),-19.9,19.1,21.6,43.3*,-11.2,26.7,6.8,65.4*,
COC(=O)c1ccsc1NC(=O)CCS(=O)(=O)c1ccc(Cl)cc1,30.2,-11.9,20.7,3.4,8.5,5.0,/,/,
Cc1cc(N)c2cc(NC(=O)/C=C/c3ccccc3Cl)ccc2n1,81.0*,18.6,103.8*,96.3*,-30.5,34.3,95.4*,107.7*,Mdm2 MdmX conf=103.0*
Cc1ccc(/C=C/C(O)=C2/C(=O)N(C)C3(C)CC2c2ccccc2O3)cc1 (centres undefined),1.6,14.7,39.1,83.3*,-3.3,51.2*,37.0,96.8*,
COc1ccc(NC(C)=O)cc1S(=O)(=O)N1CC=C(c2ccccc2)CC1,10.9,-7.3,12.2,17.4,11.2,8.8,/,/,
Cc1ccc(C(C)C)cc1OCC(=O)Nc1ccc(N2CCCCC2)cc1,-8.0,-21.4,-0.9,-23.1,9.8,-18.0,/,/,
SMILES,TROY signal inh,CF NFkB inh,Peg3 prom inh,HIF-2a block,KKLEB cytotox,TWEAK-Fn14 inh,HIF-2a conf,HIF-1a cs,others
Nc1cccc(-c2nc3ccccc3s2)c1,21.6,-16.9,-134.9,-66.7,-1.9,33.7,/,/,
COc1ccccc1-[n+]1c(C)cc(/C=C2\Sc3ccccc3N2C)cc1C,81.7*,-32.1,67.3*,57.4*,-43.0,89.2*,/,/,Mdm2 MdmX conf=103.2*
CCN(CC)C(=O)CSc1ncnc2c1nnn2-c1ccc(F)cc1,-1.9,12.8,-0.7,-0.9,4.6,25.6,/,/,
Oc1ccc(C=Nc2ccc(N3CCOCC3)cc2)c(O)c1,44.6,7.7,2.0,3.8,2.5,28.0,/,/,
O=C(Cc1ccccc1[N+](=O)[O-])NCC(O)c1ccc2c(c1)OCO2 (centres undefined),-0.5,5.6,2.7,0.7,-5.7,-1.0,/,/,
O=C(Nc1ccccc1)C1=C[C@@H](c2ccccc2)C[C@@H](OCc2ccc(CO)cc2)O1,-48.2,0.1,-115.7,-191.6,5.4,-86.1,/,/,
COc1ccc(/C=C/C(O)=C2/C(=O)N(C)C3(C)CC2c2ccccc2O3)cc1 (centres undefined),-14.1,6.9,29.3,54.5*,-6.5,27.5,-4.5,53.5*,
CC(C)(C)CCN1CCC(CN2CCNC2=S)CC1,-9.7,-10.3,2.3,5.6,-3.5,-3.2,/,/,
Cc1coc2c1C(=O)C(=O)c1c-2ccc2c(C)cccc12,1.2,34.0,45.6,-86.8,-28.2,26.4,/,/,
O=C(Nc1ccc(Cl)cc1)c1cc2c(cc1O)[nH]c1ccccc12,55.1*,66.6*,53.6*,-74.5,-63.2*,81.7*,/,/,Mdm2 MdmX conf=102.2*
CC1=C[C@H](C)[C@H](c2c(F)cccc2Cl)CC1=O,2.0,6.9,2.8,5.1,-1.8,14.1,/,/,

# High-throughput results from PubChem BioAssay.
